The values below come from PubChem BioAssay (EPA / NIEHS).

Common to all, as to details: mRNA level, 48 h; actives raise or lower the signal
Read-out in assay [1]: Cyclin D1 (CCND1), CCND1 (gene 595)
Kind of assay: LTEA_HepaRG_CCND1: Life Technologies and Expression Analysis (LTEA) Assay for Cyclin D1 (CCND1) using HepaRG (AID 2283451).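 On AC50: TaqMan qRT-PCR transcript level normalised to ACTB GAPDH and POLR2A housekeeping genes.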 In short, it runs like this: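 Differentiated human HepaRG cells in serum-free induction medium were exposed 48 h to eight half-log concentrations up to 100 uM in 0.5% DMSO; mRNA quantified by TaqMan qRT-PCR, normalized to ACTB, GAPDH, POLR2A, fitted bidirectionally versus DMSO.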

Read-out in assay [2]: catalase (CAT), CAT (gene 847)
Nature of the assay: LTEA_HepaRG_CAT: Life Technologies and Expression Analysis (LTEA) Assay for catalase (CAT) using HepaRG (AID 2283452). In short, it runs like this:
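HepaRG cells in serum-free induction medium, 0.5% DMSO vehicle, exposed 48 h in duplicate over 8 half-log concentrations from 100 uM. CAT mRNA measured by qRT-PCR, normalized to ACTB, GAPDH, POLR2A; bidirectional fit versus DMSO.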

Read-out in assay [3]: flavin-containing dimethylaniline monooxygenases 3 (FMO3), FMO3 (gene 2328)
Kind of assay: LTEA_HepaRG_FMO3: Life Technologies and Expression Analysis (LTEA) Assay for flavin-containing dimethylaniline monooxygenases 3 (FMO3) using HepaRG (AID 2283453). The method, boiled down: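 HepaRG, 48 h exposure, 8-pt half-log series from 100 uM, 0.5% DMSO vehicle, duplicates; FMO3 transcript by Fluidigm TaqMan qRT-PCR, housekeeping-normalized; gain/loss fit vs DMSO.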

Read-out in assay [4]: Cytochrome P450 (CYP1A1), CYP1A1 (gene 1543)
Kind of assay: LTEA_HepaRG_CYP1A1: Life Technologies and Expression Analysis (LTEA) Assay for Cytochrome P450 (CYP1A1) using HepaRG (AID 2283454). The method, boiled down: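 Differentiated HepaRG cells in serum-free induction medium were exposed in duplicate for 48 h to eight half-log concentrations up to 100 uM in 0.5% DMSO. CYP1A1 mRNA was quantified by TaqMan qRT-PCR, normalized to ACTB, GAPDH and POLR2A.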

Read-out in assay [5]: CFLAR gene, CFLAR (gene 8837)
Nature of the assay: LTEA_HepaRG_CFLAR: Life Technologies and Expression Analysis (LTEA) Assay for CFLAR gene using HepaRG (AID 2283455). The method, boiled down: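 Differentiated HepaRG cells in serum-free induction medium were exposed 48 h in duplicate to eight half-log concentrations up to 100 uM in 0.5% DMSO; mRNA measured by TaqMan qRT-PCR, normalized to ACTB, GAPDH, POLR2A; bidirectional fitting versus DMSO.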

Read-out in assay [6]: Forkhead box O1 (FOXO1), FOXO1 (gene 2308)
Kind of assay: LTEA_HepaRG_FOXO1: Life Technologies and Expression Analysis (LTEA) Assay for Forkhead box O1 (FOXO1) using HepaRG (AID 2283456). The method, boiled down: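 Differentiated HepaRG cells, in serum-free induction medium with 0.5% DMSO, exposed 48 h in duplicate to 8-point half-log series from 100 uM. FOXO1 mRNA measured by TaqMan qRT-PCR, normalized to ACTB, GAPDH, POLR2A; bidirectional fit versus DMSO.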

Read-out in assay [7]: growth arrest and DNA damage 45 (GADD45A), GADD45A (gene 1647)
Nature of the assay: LTEA_HepaRG_GADD45A: Life Technologies and Expression Analysis (LTEA) Assay for growth arrest and DNA damage 45 (GADD45A) using HepaRG (AID 2283458). The method, boiled down: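 Human HepaRG liver cells are treated in duplicate for 48 h with chemicals in 0.5% DMSO, highest concentration 100 uM. Expression is read by qRT-PCR and analyzed in both directions against vehicle.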

Read-out in assay [8]: Forkhead box O3 (FOXO3), FOXO3 (gene 2309)
Nature of the assay: LTEA_HepaRG_FOXO3: Life Technologies and Expression Analysis (LTEA) Assay for Forkhead box O3 (FOXO3) using HepaRG (AID 2283459). The method, boiled down:
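Differentiated human HepaRG cells, 48 h post-plating, exposed in duplicate for 48 h in serum-free induction medium; 8-point half-log series from 100 uM in 0.5% DMSO. FOXO3 mRNA by TaqMan qRT-PCR, normalized to ACTB/GAPDH/POLR2A; bidirectional fit versus DMSO.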

Read-out in assay [9]: ABC Transporter (ABCB1), ABCB1 (gene 5243)
Nature of the assay: LTEA_HepaRG_ABCB1: Life Technologies and Expression Analysis (LTEA) Assay for ABC Transporter (ABCB1) using HepaRG (AID 2283460). The method, boiled down: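 HepaRG cells exposed in duplicate for 48 h in serum-free induction medium to eight half-log concentrations up to 100 uM in 0.5% DMSO. ABCB1 mRNA quantified by qRT-PCR, normalised to ACTB, GAPDH and POLR2A; fitted bidirectionally versus DMSO.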

Read-out in assay [10]: growth arrest and DNA damage 45 (GADD45B), GADD45B (gene 4616)
Kind of assay: LTEA_HepaRG_GADD45B: Life Technologies and Expression Analysis (LTEA) Assay for growth arrest and DNA damage 45 (GADD45B) using HepaRG (AID 2283461). In short, it runs like this: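 Differentiated HepaRG cells, plated 48 h then switched to serum-free induction medium, were exposed 48 h in duplicate to eight half-log concentrations from 100 uM in 0.5% DMSO; mRNA quantified by qRT-PCR, normalized to ACTB/GAPDH/POLR2A, bidirectional fit versus DMSO.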

Read-out in assay [11]: ABC Transporter (ABCB11), ABCB11 (gene 8647)
Kind of assay: LTEA_HepaRG_ABCB11: Life Technologies and Expression Analysis (LTEA) Assay for ABC Transporter (ABCB11) using HepaRG (AID 2283463). The method, boiled down:
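Differentiated human HepaRG cells in serum-free induction medium, dosed in duplicate for 48 h. Eight-point half-log series from 100 uM in 0.5% DMSO; ABCB11 mRNA by qRT-PCR, normalized to ACTB, GAPDH, POLR2A, fitted bidirectionally versus DMSO.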

Read-out in assay [12]: ABC Transporter (ABCC2), ABCC2 (gene 1244)
Kind of assay: LTEA_HepaRG_ABCC2: Life Technologies and Expression Analysis (LTEA) Assay for ABC Transporter (ABCC2) using HepaRG (AID 2283464). In short, it runs like this:
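HepaRG cells were plated 48 h, switched to serum-free induction medium, then exposed in duplicate for 48 h to 8 concentrations (top 100 uM, half-log steps, 0.5% DMSO). ABCC2 mRNA was measured by qRT-PCR normalized to ACTB/GAPDH/POLR2A; bidirectional fitting versus DMSO.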

Read-out in assay [13]: Broad substrate specificity ATP-binding cassette transporter ABCG2 (Homo sapiens) (UniProt Q9UNQ0)
Nature of the assay: LTEA_HepaRG_ABCG2: Life Technologies and Expression Analysis (LTEA) Assay for ABC Transporter (ABCG2) using HepaRG (AID 2283465). In short, it runs like this: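 Differentiated HepaRG cells were exposed for 48 h in serum-free induction medium to 8 half-log concentrations, top 100 uM, in 0.5% DMSO. ABCG2 mRNA was measured by qRT-PCR, normalized to ACTB, GAPDH and POLR2A, with bidirectional fitting versus DMSO.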

Read-out in assay [14]: ATP-citrate lyase (ACLY), ACLY (gene 47)
Kind of assay: LTEA_HepaRG_ACLY: Life Technologies and Expression Analysis (LTEA) Assay for ATP-citrate lyase (ACLY) using HepaRG (AID 2283466). In short, it runs like this:
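Differentiated HepaRG cells exposed 48 h in serum-free induction medium to eight half-log concentrations up to 100 uM in 0.5% DMSO, duplicates. Transcript measured by Fluidigm TaqMan qRT-PCR, normalized to ACTB, GAPDH, POLR2A; bidirectional fit versus DMSO.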

Read-out in assay [15]: Peroxisomal acyl-coenzyme A oxidase 1 (ACOX1) gene, ACOX1 (gene 51)
Nature of the assay: LTEA_HepaRG_ACOX1: Life Technologies and Expression Analysis (LTEA) Assay for Peroxisomal acyl-coenzyme A oxidase 1 (ACOX1) gene using HepaRG (AID 2283467). In short, it runs like this: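 HepaRG cells, plated 48 h then switched to serum-free induction medium, were exposed in duplicate for 48 h to 8-point half-log concentrations up to 100 uM in 0.5% DMSO. ACOX1 mRNA was measured by qRT-PCR, normalized to ACTB/GAPDH/POLR2A, and fitted bidirectionally versus DMSO.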

Read-out in assay [16]: Alkaline Phosphatase, Placental (ALPP) gene, ALPP (gene 250)
Nature of the assay: LTEA_HepaRG_ALPP: Life Technologies and Expression Analysis (LTEA) Assay for Alkaline Phosphatase, Placental (ALPP) gene using HepaRG (AID 2283468). The method, boiled down: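 Differentiated human HepaRG cells were plated and cultured 48 h, then exposed in duplicate for 48 h in serum-free induction medium to eight half-log concentrations from 100 uM in 0.5% DMSO. ALPP mRNA was measured by TaqMan qRT-PCR, normalized to ACTB, GAPDH, POLR2A.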

Read-out in assay [17]: Bcl-2 (BAD) gene, BAD (gene 572)
Nature of the assay: LTEA_HepaRG_BAD: Life Technologies and Expression Analysis (LTEA) Assay for Bcl-2 (BAD) gene using HepaRG (AID 2283469). In short, it runs like this:
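Differentiated HepaRG cells were exposed in duplicate in 0.5% DMSO for 48 h to eight-point half-log concentrations up to 100 uM. BAD mRNA was measured by Fluidigm TaqMan qRT-PCR, normalized to ACTB, GAPDH and POLR2A, and fitted bidirectionally against DMSO.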

Read-out in assay [18]: Bcl-2 (BAX) gene, BAX (gene 581)
Nature of the assay: LTEA_HepaRG_BAX: Life Technologies and Expression Analysis (LTEA) Assay for Bcl-2 (BAX) gene using HepaRG (AID 2283470). The method, boiled down: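 Concentration-response endpoint fitted in both directions relative to 0.5% DMSO vehicle. Human HepaRG cultures receive test chemicals for 48 h at up to 100 uM; BAX mRNA is quantified by qRT-PCR against housekeeping genes.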

Read-out in assay [19]: ABC Transporter (ABCC3), ABCC3 (gene 8714)
Nature of the assay: LTEA_HepaRG_ABCC3: Life Technologies and Expression Analysis (LTEA) Assay for ABC Transporter (ABCC3) using HepaRG (AID 2283462). In short, it runs like this: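 HepaRG cells in serum-free induction medium were exposed for 48 h in duplicate to 8-point half-log concentrations topping at 100 uM in 0.5% DMSO. ABCC3 mRNA was measured by qRT-PCR normalized to ACTB, GAPDH and POLR2A, with bidirectional fitting versus DMSO.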

Active and inactive are the calls of the source. How the source made its calls: active means hit-call score of the fitted dose curve at least 0.9, where 1 is the maximum; inactive means score below 0.9.

Chain of Broad substrate specificity ATP-binding cassette transporter ABCG2 (Homo sapiens) (Q9UNQ0 whole entry, looked up): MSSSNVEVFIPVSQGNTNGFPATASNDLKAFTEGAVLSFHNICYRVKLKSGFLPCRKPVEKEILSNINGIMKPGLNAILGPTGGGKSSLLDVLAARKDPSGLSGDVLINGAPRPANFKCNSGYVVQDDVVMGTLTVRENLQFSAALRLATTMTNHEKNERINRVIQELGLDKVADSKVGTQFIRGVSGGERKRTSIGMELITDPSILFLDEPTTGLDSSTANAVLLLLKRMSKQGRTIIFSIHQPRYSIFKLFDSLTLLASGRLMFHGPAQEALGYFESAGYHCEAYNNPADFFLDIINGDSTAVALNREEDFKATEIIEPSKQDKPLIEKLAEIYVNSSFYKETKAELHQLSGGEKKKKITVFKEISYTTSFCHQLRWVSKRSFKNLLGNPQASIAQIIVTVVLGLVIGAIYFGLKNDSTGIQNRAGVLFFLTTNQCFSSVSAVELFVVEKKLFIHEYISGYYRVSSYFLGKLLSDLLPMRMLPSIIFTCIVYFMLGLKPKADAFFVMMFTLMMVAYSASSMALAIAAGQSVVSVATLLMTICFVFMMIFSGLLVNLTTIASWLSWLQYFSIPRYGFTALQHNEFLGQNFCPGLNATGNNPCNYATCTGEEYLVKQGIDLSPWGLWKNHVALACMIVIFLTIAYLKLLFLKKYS

For the molecule `OC1CCCCC1`, the call in assay [1], in [2], in assay [3], in assay [4], in assay [5] and in assay [6] was inactive. The molecule was called inactive in assay [7], in assay [8], in assay [9], in assay [10], in [11] and in assay [12]. Also, the outcome in assay [13], in assay [14], in [15], in assay [16], in assay [17] and in assay [18] was inactive.
As to `CC[C@H](C)[C@@H](C(=O)O)n1sc2ccccc2c1=O`, the molecule was classed as inactive in assay [1], in [2], in assay [3], in [5], in [6] and in [7]. The molecule was classed as inactive in [8], in assay [10], in [19], in [11], in assay [12] and in assay [13]. Besides, the molecule was classed as inactive in assay [14], in [15], in [17] and in assay [18]. In addition, the AC50 in assay [4] was 50 µM (active).
For the molecule `c1ccc2cc3c(ccc4ccccc43)cc2c1`, the AC50 in assay [1] was 9.56 µM (active); in assay [2], 15.4 µM (active); in assay [3], 13.6 µM (active); in [4], 1.66 µM (active); in assay [5] it was 10.5 µM (active); in [6], 17.8 µM (active). The AC50 in assay [8] was 6.54 µM (active); in [10], 20.1 µM (active); in [11] it was 14.6 µM (active); in [15] it was 18.8 µM (active). For the same molecule, the molecule was classed as inactive in assay [7], in [12], in assay [13], in assay [14], in [16] and in assay [17]. Moreover, the call in [18] was inactive.

In general, AC50 refers to the concentration giving half of the maximal activity seen.
